Data published in PMC4336329 (PLoS ONE, 2015).
Hit rate of the full screen: of about 310,000 compounds, about 2,200 (0.71%) showed an effect of 50% or more. The effect is printed as a negative number. Only a selection was taken, and strong results are over-represented in it overall.

What follows are molecules tested against human ether-à-go-go-related gene (hERG) potassium channel (human, UniProt Q12809) (assay: primary screen, population patch clamp on CHO cells stably expressing hERG; higher = less effect of the substance).
Sequence of human ether-à-go-go-related gene (hERG) potassium channel (Q12809 whole entry, looked up): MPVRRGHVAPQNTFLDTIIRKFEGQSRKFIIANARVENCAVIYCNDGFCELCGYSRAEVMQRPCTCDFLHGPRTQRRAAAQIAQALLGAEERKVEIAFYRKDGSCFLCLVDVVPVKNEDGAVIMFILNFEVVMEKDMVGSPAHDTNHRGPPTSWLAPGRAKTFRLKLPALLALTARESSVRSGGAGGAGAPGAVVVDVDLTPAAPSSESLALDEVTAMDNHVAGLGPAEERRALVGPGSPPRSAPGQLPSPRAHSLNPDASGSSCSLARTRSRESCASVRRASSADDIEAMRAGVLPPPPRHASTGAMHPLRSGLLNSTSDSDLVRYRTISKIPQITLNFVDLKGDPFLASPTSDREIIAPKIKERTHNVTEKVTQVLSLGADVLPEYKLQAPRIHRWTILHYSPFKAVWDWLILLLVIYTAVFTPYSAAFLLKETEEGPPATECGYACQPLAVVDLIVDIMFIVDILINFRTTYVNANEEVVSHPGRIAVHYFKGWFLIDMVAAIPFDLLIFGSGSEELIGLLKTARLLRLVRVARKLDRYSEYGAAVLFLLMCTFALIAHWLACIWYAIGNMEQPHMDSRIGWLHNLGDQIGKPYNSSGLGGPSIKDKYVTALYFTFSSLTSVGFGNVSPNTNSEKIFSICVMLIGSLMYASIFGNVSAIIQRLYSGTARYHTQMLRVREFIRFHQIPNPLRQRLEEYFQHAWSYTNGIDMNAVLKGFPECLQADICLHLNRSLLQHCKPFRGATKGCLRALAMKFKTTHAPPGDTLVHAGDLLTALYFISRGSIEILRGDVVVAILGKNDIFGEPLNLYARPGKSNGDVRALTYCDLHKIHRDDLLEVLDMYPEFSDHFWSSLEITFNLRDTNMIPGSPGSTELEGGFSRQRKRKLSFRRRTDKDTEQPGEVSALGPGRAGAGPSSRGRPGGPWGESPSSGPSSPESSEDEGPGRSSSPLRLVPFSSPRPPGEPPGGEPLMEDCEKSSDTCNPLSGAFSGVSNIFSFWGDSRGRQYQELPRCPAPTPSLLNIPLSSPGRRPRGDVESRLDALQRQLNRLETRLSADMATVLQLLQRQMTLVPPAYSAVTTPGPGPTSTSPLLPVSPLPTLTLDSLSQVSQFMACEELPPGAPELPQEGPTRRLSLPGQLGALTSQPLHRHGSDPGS
Procedure: Briefly, Chinese hamster ovary (CHO) cells stably expressing the hERG channel were dislodged from tissue culture flasks and dispensed into PPC plates. […] During the recording, background leak currents were estimated by a 100 ms step to -80 mV from an initial holding potential of -70 mV and subtracted from the subsequent current measurement. The campaign was conducted in two phases using slight differences in recording protocol. In the first phase, the initial voltage pulse used a 100 ms step to -30 mV from a holding potential of -70 mV, a 2 s conditioning step to +25 mV, and a 2 s test step to -30 mV. During the second phase of the screen, the potential during the conditioning step was raised to +45 mV. In both phases of the campaign, a secondary voltage pulse was applied using the same parameters as the second phase initial pulse. The initial and secondary pulses were applied in the absence of compound, and upon application of 1 μM and 10 μM test concentrations. Small molecule effects on hERG current density were quantified by […].

Compound | hERG current change (%, negative = inhibition) at 1uM
COc1ccc(C(=O)N2CCN(c3ccccc3Cl)CC2)cc1S(=O)(=O)NC1CC1 | 7.63%
O=C(CSCc1cccc(CSCC(=O)Nc2ccccc2)n1)Nc1ccccc1 | -59.7%
CCn1cc(C(=O)NCCCN2CCCC(C)C2)c(=O)c2cc(S(=O)(=O)N3CCOCC3)ccc21 (stereo not shown) | 16.1%
CS(=O)(=O)N(Cc1ccco1)CC(O)Cn1c2ccccc2c2ccccc21 (stereo not shown) | 15%
O=C(c1ccc(F)cc1)N1CCN(C(=O)c2ccc([N+](=O)[O-])cc2)CC1 | -13.7%
CC(=O)c1ccc(N2CCN(C(=O)COc3ccccc3F)CC2)c(F)c1 | -11.1%
Cc1nc(C)c(-c2csc(Nc3ccc(O)c(C(=O)O)c3)n2)s1 | 13.6%
COCCn1ccc2c(OCC(=O)NCCc3ccccc3)cccc2c1=O | 0.744%
Cn1c(=O)c(C(=O)CN2CCN(Cc3ccc4c(c3)OCO4)CC2)c(N)n(Cc2ccccc2)c1=O | -40.4%
CCOc1cc(/C=C2\C(=O)ON=C2c2ccccc2)ccc1OC | 17.4%
Cc1cc(C)cc(N(C(=O)c2csnn2)C(C(=O)NC2CCCCC2)c2ccccn2)c1 (stereo not shown) | 11.5%
CNC(=S)Nc1ccc(C(N)=O)cc1 | 10.2%
CCC(CC)C(=O)c1c[nH]c(C(=O)NCc2ccccn2)c1 | 8.96%
COc1ccccc1N1CCN(CC(=O)c2ccc(F)cc2)CC1.Cl | 16.7%
COCCCn1c(=N)c(C(N)=S)cc2c(=O)n3cccc(C)c3nc21 | -70.3%
Cc1cc(C)nc(/N=C(\N)Nc2ccc(OCc3ccccc3)cc2)n1 | -28.8%
COc1ccccc1C(=O)Nc1ccnn1C1CCN(C(=O)C(C)(C)C)CC1 | -6.95%
CCCCNCC(=O)Nc1ccc(NC(=O)CNCCCC)cc1 | 16.2%
O=[N+]([O-])c1ccc(C[n+]2cccc3c4ccccc4ccc32)cc1.[Br-] | -18%
O=C(O)c1ccc(S(=O)(=O)N(CCc2ccccc2)Cc2ccc(Cl)cc2)cc1 | 11.5%
CC(C)OCCCn1c(=NC(=O)c2ccncc2)c(C#N)cc2c(=O)n3ccccc3nc21 | -63.4%
CCOC(=O)C1(CCc2ccccc2)CCN(Cc2ccccn2)CC1 | -57.1%
CCOc1ccccc1CN1CCN(Cc2[nH]c3ccccc3c2C)CC1CCO (stereo not shown) | -13%
O=C(COC(=O)CCS(=O)(=O)c1ccccc1)Nc1ccccc1 | 0.18%
O=C(CN1CCC(n2nnc3cc(C(F)(F)F)ccc32)CC1)NCc1cccs1 | -56.9%
CCNc1nc(NCC)nc(N/N=C/c2ccc(Br)cc2)n1 | 8.67%
CCCCN(CCCC)c1nc(-c2ccncc2)nc2ccccc12 | 12%
Cc1ccc(C)c2[nH]c(=O)c(CN(CCN3CCCC3)C(=O)Nc3ccc(F)cc3)cc12 | -76.6%

Compound | hERG current change (%, negative = inhibition) at 1uM
COc1cc(C2NC(=O)NC(C)=C2C(=O)NCc2ccccc2)c(Cl)cc1O (stereo not shown) | 13.7%
COc1cc2[nH]c3ccccc3c2cc1C | 10.5%
CC(=O)Oc1ccc(/C=C(\NC(=O)c2ccco2)C(=O)NCc2ccco2)cc1 | -11%
CCOC(=O)C1(CCOc2ccccc2)CCN(Cc2ccccc2OC)CC1 | -37.2%
CCN(CC)CCN1C(=O)C(=O)/C(=C(/O)c2ccc(F)cc2)C1c1cccnc1 (stereo not shown) | 14.9%
Cc1cccc(CN2CCN(CC(=O)NCCCN3CCCC3=O)C2=O)c1 | 11.8%
O=c1c(Cl)c(NCc2ccco2)cnn1C12CC3CC(CC(C3)C1)C2 | 4.54%
Cc1cc2oc(=O)cc(CN3CCN(Cc4ccccc4)CC3)c2cc1O | -12.5%
CNc1sc(C(=O)c2ccc(F)cc2)c(N)c1-c1nc2ccccc2s1 | 5.15%
O=C(c1ccc(C(F)(F)F)cc1)C1CCCN(C(=O)c2csnn2)C1 (stereo not shown) | 9.85%
CCn1c(C)[n+](CC)c2ccc(C(=O)N(C)c3ccccc3)cc21.[I-] | 25.5%
CCOc1ccc(NC(=O)CCNC(=O)Cn2cnc3ccccc3c2=O)cc1 | 18.9%
COc1ccc(-n2ccnc2CN2CCCC(CO)(Cc3cccc(OC)c3)C2)cc1 (stereo not shown) | 0.509%
CCOC(=O)C1CCN(S(=O)(=O)c2ccc3oc(=O)ccc3c2)CC1 | -78.2%
Cc1ccc(N2C(=O)C3CC(c4ccccc4)=C4C5C=CC(C6C(=O)N(c7ccc(C)cc7C)C(=O)C56)C4C3C2=O)c(C)c1 (stereo not shown) | 3.95%
CN1CCN(CCN2CCn3c2nc2ccccc23)CC1.Cl | 5.64%
Cc1ccc(C(=O)N2CCN(c3ccc([N+](=O)[O-])cc3)CC2)o1 | -79%
COc1ccc(CCNC(=O)C2CCN(Cc3nc(-c4cccc(Cl)c4)oc3C)CC2)cc1OC | -80.9%
CCOC(=O)C1(CC2CC2)CCN(Cc2cn(C)c3ccccc23)CC1 | 12.2%
O=C(O)C(=O)O.c1ccc(COc2ccc(OCCCN3CCCCC3)cc2)cc1 | -57.7%
CC1C(=O)CC(c2ccc([N+](=O)[O-])cc2)NC1c1ccc([N+](=O)[O-])cc1.Cl (stereo not shown) | -51%
CCN(CC)CCNC(=O)c1ccc(NC(=O)c2ccc(Cl)c(S(=O)(=O)N3CCCCCC3)c2)cc1.Cl | 1.9%
Cc1ccc(OCCCC(=O)Nc2ccc(S(N)(=O)=O)cc2)cc1 | 9.66%
Nc1nnc(SCc2nc3scc(-c4ccccc4)c3c(=O)[nH]2)s1 | 15.6%
COc1cccc(C(=O)NCCCN2CCN(CCCNC(=O)c3cccc(OC)c3)CC2)c1 | -65.2%
Cc1ccc(S(=O)(=O)NC2CCC(C(=O)O)CC2)cc1 (stereo not shown) | 9.17%
Cc1sc2nc(CN3CCCC3)nc(N3CCN(S(=O)(=O)c4ccccc4)CC3)c2c1C | -19.4%
